# Compound activity deposited in PubChem by Broad Institute.
# The list is not random: actives were taken first. Their share in the collection is about 2.8%.
# Shn3 3UTR inh: reduction of Shn3 3'UTR firefly luciferase signal, primary screen, Schnurri-3 inhibitor project, cell-based, Clone20 osteoblasts, set 2; actives 0.52% (n = 360,000); Clone20 osteoblast Shn3 3'UTR firefly luciferase, 24 h; inhibition, % at 12.5 µM;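 active = mean inhibition of at least 75% with every replicate also reaching 75%; inconclusive = mean inhibition at least 75% but some replicate below; inactive = mean inhibition below 75%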;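 note: 0% = median of neutral control wells and 100% = pilot-screen positive control compound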
# NSD2 HMT inh: NSD2 histone methyltransferase inhibitors, primary screen, biochemical, AlphaScreen, single concentration, set 2; Histone-lysine N-methyltransferase NSD2 (Homo sapiens), O96028; inhibition, % at 12.5 µM; NSD2 peptide methylation, 120 min; actives 0.54% (n = 310,000); in the data active = inhibition above about 50%
# PAX8 inh HTS: inhibitors of PAX8-driven TPO luciferase reporter, primary screen, RMG-I cells, single concentration; actives 1.2% (n = 360,000); SteadyGlo, 24 h; inhibition, % at 12.6 µM; AID 652154, 2013;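 active = mean replicate inhibition at least 60% with every replicate also reaching 60%; inconclusive = only one of the two criteria is met; inactive = mean below 60% and not all replicates reaching 60%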;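 note: luciferase light reporting Pax8 driven TPO promoter activity; plate controls were median of neutral control wells for no effect and mitoxantrone controls for full effect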
# HIV Env fusion: inhibitors of HIV-1 Env-driven cell-cell fusion, primary screen, HeLa-JRFL effector, CEM21 target cells, luciferase; inhibition, % at 12.3 µM; actives 1.1% (n = 360,000);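 active = mean replicate inhibition score of at least 50 and every replicate individually at or above 50; inconclusive = only one of the two criteria met; inactive = mean below 50 and not all replicates reaching 50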;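 note: 0% = plate neutral controls and 100% = maraviroc near 300 nM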
# EBV LMP1 NFkB: EBV LMP1-driven NF-kappaB luciferase reporter inhibitors, primary screen, cell-based, luminescence, single point. LMP1-induced NF-kappaB luciferase reporter cells. inhibition, % at 12.5 µM. actives 0.69% (n = 350,000). AID 504558, 2011; in the data active = inhibition above about 41%; inconclusive = no clear call, values can overlap the other calls;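 note: 0% = neutral control wells and 100% = reference inhibitor control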
# N-glyco inh: increase of ERlucT glycosylation luciferase signal, primary screen, N-linked glycosylation inhibitor project, D54 ERlucT cells, luminescence, set 2. actives 0.23% (n = 360,000). AID 588692, 2011. D54 ERlucT glycosylation luciferase reporter, 24 h; percent of 100 nM tunicamycin response. reporter increase, % at 12.5 µM;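 active = mean luciferase reporter signal, scaled so untreated is 0 and the glycosylation-blocking control 100, at or above a set limit in every replicate; inconclusive = mean reaches the limit but not every replicate does; inactive = mean below the limit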;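 note: luciferase carries N-glycosylation sites so blocking glycosylation raises the light; 0% = median of neutral control wells and 100% = median of 100 nM tunicamycin wells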
# Numbers without * were called inactive; i = inactive; ? = inconclusive; . = no result shown; [ ] = another dose, or the depositor's remark.
SMILES,Shn3 3UTR inh,NSD2 HMT inh,PAX8 inh HTS,HIV Env fusion,EBV LMP1 NFkB,N-glyco inh
O=C(Nc1nc(-c2ccccn2)cs1)c1cccc(-n2cnnn2)c1,98*,.,38,19,30,-11
COc1cccc(C(=O)Nc2ccc3c(c2)C(=O)N(C)[C@H]2CC[C@@H](CC(=O)NCC4CC4)O[C@H]2CO3)c1,.,.,2,4[16.7 µM],.,.
C[C@H](CO)N1C[C@H](C)[C@@H](CN(C)Cc2ccc(Cl)c(Cl)c2)OCCCC[C@H](C)Oc2ccc(NC(=O)Nc3ccc(C(F)(F)F)cc3)cc2C1=O,.,.,84*,12[16.7 µM],.,.
CC(=O)Nc1ccc(N(C(=O)Cc2c[nH]c3ccccc23)C(C(=O)NC2CCCCC2)c2ccco2)cc1 (stereo not given),10,0,32,-12,-14,-2
COC(=O)C[C@@H]1CC[C@H](NS(=O)(=O)c2ccc(OC)cc2)[C@H](CO)O1,.,.,-7,-3[16.7 µM],.,.
Cc1ccc(-n2c(=O)[nH]c3ncccc3c2=O)cc1,-8,-1,-19,-1,-8,0
N#C[C@H]1[C@@H](c2ccc(/C=C/c3ccccc3)cc2)[C@@H](CO)N1C(=O)C1CC1,.,.,-7,4[16.7 µM],.,.
O=C(Nc1ccccn1)NC1CCCCC1,-12,3,.,.,84*,0
Cc1ccc(S(=O)(=O)Nc2ccc3c(c2)C(=O)N([C@@H](C)CO)C[C@H](C)[C@H](CN(C)S(C)(=O)=O)O3)cc1,.,.,.,-5[16.7 µM],.,.
O=C(C=Cc1ccccc1O)c1ccccc1O,-54,5,.,-1,-14,33*
COc1ccc2cc(C=NS(=O)(=O)c3ccc(C)cc3)n(C)c2c1,-10,.,-8,59*,17,2
CO[C@H]1CN(C)C(=O)c2cc(NS(=O)(=O)c3ccccc3F)ccc2OC[C@@H](C)NC[C@H]1C,.,.,.,10[16.7 µM],.,.
CCN1[C@H](C(=O)NCCc2ccccc2)[C@@H](CO)[C@@H]2Cn3c(ccc(C4=CCCC4)c3=O)[C@@H]21,.,.,20,.,.,.
COC(=O)[C@H](Cc1ccccc1)N(Cc1ccccc1)S(=O)(=O)N(Cc1ccccc1)[C@@H](Cc1ccccc1)C(=O)OC,17,.,-5,80*,8,-11
COc1ccc(C(O)c2nc3ccccc3n2C)cc1OC (stereo not given),65,0,.,74*,30,2
O=C(NC1=C(Nc2ccc(Cl)cc2)C(=O)c2ccccc2C1=O)c1ccccc1,-14,27,47,-31,-2,-6
C#CCN(C[C@@H]1[C@@H](OC(=O)NCc2ccc(OC)c(OC)c2)[C@@H](OC(=O)NCc2ccc(OC)c(OC)c2)Cn2c(=O)ccc(=O)n21)S(=O)(=O)c1ccc(C)cc1,3,.,113*,?,-4,-1
COc1ccc(C(=O)CCS(=O)(=O)c2ccc(C)cc2)cc1OC,-24,0,96*,.,-1,-2
C[C@@H]1CCCCO[C@H](CN(C)C)[C@H](C)CN([C@@H](C)CO)C(=O)c2cc(NS(=O)(=O)c3ccc(Cl)cc3)ccc2O1,.,.,97*,4[16.7 µM],.,.
COc1cccc(C#Cc2ccc([C@H]3[C@H]4CN(C(=O)c5ccccc5)CC(=O)N4[C@H]3CO)cc2)c1,.,.,45,.,.,.
CCC(=O)N1CC(=O)N2[C@H](CO)[C@@H](c3ccc(C#CCC(C)C)cc3)[C@@H]2C1,.,.,-1,.,.,.
C[C@@H]1CN([C@H](C)CO)C(=O)c2cccc(N(C)C)c2O[C@H]1CN(C)Cc1ccc(C(=O)O)cc1,.,.,-24,-2[16.7 µM],.,.
Cc1nc2sccn2c1-c1csc(NCc2ccccc2)n1,68,0,.,95*,3,-3
C=CC[N+](C)(C)C/C(Cl)=C(\Cl)c1ccccc1,22,-1,.,.,49*,0
CNC(=S)N/N=C/c1ccc(-c2ccc(C(=O)O)cc2)o1,-26,.,-46,-6,-5,-1
SMILES,Shn3 3UTR inh,NSD2 HMT inh,PAX8 inh HTS,HIV Env fusion,EBV LMP1 NFkB,N-glyco inh
C[C@H](CO)N1C[C@H](C)[C@H](CN(C)C(=O)C2CC2)OCc2ccccc2-c2c(n(C)c3ccccc23)C1=O,.,.,9,60*[16.7 µM],.,.
COc1ccc2cc3c(N)nn(C(=O)C4CCC(C(C)(C)C)CC4)c3nc2c1 (stereo not given),-4,.,-13,14,75*,-17
CC(C)NC(=O)Nc1ccc2c(c1)CC(=O)N([C@@H](C)CO)C[C@H](C)[C@H](CN(C)Cc1ccc(C(=O)O)cc1)O2,.,.,4,.,.,.
CCC(CNc1cc(OC)cc2cccnc12)NC1CCCCC1 (stereo not given),16,80*,29,15,5,1
O=C(c1ccccc1)N1C[C@@H]2[C@H](c3ccccc31)[C@@H](CO)N2C(=O)CN1CCOCC1,.,.,-13,.,.,.
C[C@@H]1CN([C@H](C)CO)C(=O)c2cc(-c3cccc(F)c3)cnc2O[C@H]1CN(C)Cc1ccccn1,.,.,-7,22[16.7 µM],.,.
CC1CCC(C(C)C)C(OC(=O)Cn2c(-c3ccc(Cl)cc3)[n+](C)c3ccccc32)C1 (stereo not given),68,.,96*,68*,10,18
C[C@@H]1CCCCO[C@H](CN(C)S(=O)(=O)c2ccc(Cl)cc2)[C@H](C)CN([C@H](C)CO)C(=O)c2cc(NS(=O)(=O)c3ccc(Cl)cc3)ccc2O1,.,.,51,-2[16.7 µM],.,.
CC(C)C[C@@H](CO)N(Cc1ccccc1)S(=O)(=O)N(Cc1ccccc1)[C@@H](CO)CC(C)C,90*,.,.,.,-9,-6
C[N+](C)(C)CCCCCC[N+](C)(C)C,0,.,-2,-7,-10,1
COc1cccc(N2CCN(Cc3nnnn3C3CCCCC3)CC2)c1,4,-3,19,0,1,1
CCc1ccc(NC(=O)C2CCN(C(=O)N3CCOc4ccccc43)CC2)cc1,20,.,3,-28,-10,-1
Cc1ccc(-c2noc(CSc3nnc(-c4ccncc4)n3-c3ccc(C)cc3)n2)cc1,23,2,.,48,4,-7
Cc1ccc(C(C)C)c(OCc2ccc(C(=O)N/N=C/c3ccc(O)cc3O)cc2)c1,92*,-2,?,-8,17,-9
CC1(C)N=C(N)N=C(N)N1c1ccc(OCC(=O)Nc2ccccc2)c(Cl)c1,42,1,54,-1,-10,-7
Cc1ccc(NC(=O)c2csc(-c3ccccc3)c2C)cc1,56,2,14,i,45*,-20
O=C(C[C@H]1C=C[C@@H](NC(=O)Nc2cc(F)ccc2F)[C@@H](CO)O1)NCCCN1CCOCC1,.,.,6,-1[16.7 µM],.,.
